# Source: PubChem BioAssay (Tox21)
# Where “and” joins values, the source holds several entries; their conditions need not be identical. Identical values can stand only once. Inconclusive results are not listed. A call without a number means that no potency is given here. Some compounds were tested as several samples or in several runs, with calls that do not always agree. Calls of active or inactive are those of the source. Unless noted, calls follow the shape of the dose curve; as a rule, active = well fitted curve in the direction sought with a large enough effect in the repeat runs; inconclusive = weak or mixed curves; inactive = no such curve, though single readings can be large; an effect the other way counts as inactive or inconclusive.
# Key:
# [1] = biological target: Acetylcholinesterase (Homo sapiens) (UniProt P22303); assay: Acetylcholinesterase (AChE) small molecule antagonists: enzyme-based qHTS assay (AID 1347397; calls by dose curve; also: nearly all actives have a fitted effect of over 55% in size; also: potency is read from the fitted curve at half-maximal effect); conditions: Potency: AChE enzyme activity inhibition
# Chain of Acetylcholinesterase (Homo sapiens) (P22303 whole entry, looked up): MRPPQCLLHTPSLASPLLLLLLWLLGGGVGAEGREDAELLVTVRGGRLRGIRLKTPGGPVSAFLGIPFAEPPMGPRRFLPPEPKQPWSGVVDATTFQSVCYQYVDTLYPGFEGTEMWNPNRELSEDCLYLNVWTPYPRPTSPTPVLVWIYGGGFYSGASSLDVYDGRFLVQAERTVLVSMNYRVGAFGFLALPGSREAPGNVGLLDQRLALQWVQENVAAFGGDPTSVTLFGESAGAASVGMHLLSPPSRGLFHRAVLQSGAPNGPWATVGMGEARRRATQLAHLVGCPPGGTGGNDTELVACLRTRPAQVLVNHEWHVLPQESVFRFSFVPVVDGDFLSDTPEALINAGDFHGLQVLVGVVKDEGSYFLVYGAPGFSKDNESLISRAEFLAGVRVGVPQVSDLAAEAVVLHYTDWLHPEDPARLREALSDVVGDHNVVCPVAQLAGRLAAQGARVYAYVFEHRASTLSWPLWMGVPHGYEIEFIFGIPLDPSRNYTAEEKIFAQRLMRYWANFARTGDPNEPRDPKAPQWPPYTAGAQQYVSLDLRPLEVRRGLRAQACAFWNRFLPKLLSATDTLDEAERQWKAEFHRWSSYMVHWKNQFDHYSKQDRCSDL
# Method in brief: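 First, recombinant human AChE (50 mU/mL as dispensed) received test compound or DMSO. Second, plates stood 30 min at room temperature. Third, DTNB and acetylthiocholine were added, followed by 10 min at room temperature and colorimetric detection.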
# [2] = biological target: Acetylcholinesterase (Homo sapiens) (UniProt P22303); assay: Acetylcholinesterase (AChE) small molecule antagonists: fluorescence cell-based qHTS assay (AID 1347398; calls by dose curve; also: nearly all actives have a fitted effect of over 50% in size); conditions: Potency: AChE activity
# Method in brief: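 Homogeneous quantitative HTS format. SH-SY5Y cells seeded at 2,000 per well settle overnight at 37 C. Compound pretreatment runs 30 min (37 C, 5% CO2); substrate/probe mix then reacts 40 min at RT before reading 490/520 nm.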
# [3] = biological target: Acetylcholinesterase (Homo sapiens) (UniProt P22303); assay: Acetylcholinesterase (AChE) small molecule antagonists: enzyme-based qHTS assay with human liver microsomes (AID 1347399; calls by dose curve; also: nearly all actives have a fitted effect of over 60% in size); conditions: Potency: qHTS inhibition
# Method in brief: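 Recombinant human AChE (50 mU/mL in the enzyme mix) and human liver microsomes (0.25 mg/mL final) were preincubated with compound and NADPH (0.25 mg/mL final) for 30 min at 37 C. Acetylthiocholine/DTNB was then added; thiocholine was read colorimetrically after 10 min at room temperature.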
# [4] = biological target: Cytochrome P450 2D6 (Homo sapiens) (UniProt P10635); assay: Cytochrome P450 Family 2 Subfamily D Member 6 (CYP2D6) small molecule antagonists: luciferase reporter qHTS assay (AID 1671196); also: nearly all actives have a fitted effect of over 50% in size; also: potency is read from the fitted curve at half-maximal effect
# Chain of Cytochrome P450 2D6 (Homo sapiens) (P10635 whole entry, looked up): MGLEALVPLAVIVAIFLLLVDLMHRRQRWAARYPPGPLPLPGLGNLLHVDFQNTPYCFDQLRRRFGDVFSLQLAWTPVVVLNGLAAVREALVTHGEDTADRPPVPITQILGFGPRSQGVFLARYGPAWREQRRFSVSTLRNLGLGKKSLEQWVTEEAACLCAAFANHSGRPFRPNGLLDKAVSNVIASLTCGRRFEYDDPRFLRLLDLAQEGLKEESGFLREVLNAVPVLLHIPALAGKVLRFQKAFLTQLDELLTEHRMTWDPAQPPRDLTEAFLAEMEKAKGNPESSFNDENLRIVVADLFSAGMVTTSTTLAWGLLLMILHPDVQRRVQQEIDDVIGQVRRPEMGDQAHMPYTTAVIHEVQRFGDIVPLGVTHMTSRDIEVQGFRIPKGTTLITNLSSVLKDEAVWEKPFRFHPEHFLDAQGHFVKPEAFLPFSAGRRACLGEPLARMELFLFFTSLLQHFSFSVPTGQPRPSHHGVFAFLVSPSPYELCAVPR
# Method in brief: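 Quantitative HTS of Tox21 chemicals against CYP2D6 using a luminescent proluciferin substrate. After NADPH addition, 1 h room-temperature reaction; luminescence recorded 20 min post detection reagent.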
# [5] = biological target: Cytochrome P450 2C19 (Homo sapiens) (UniProt P33261); assay: Cytochrome P450 Family 2 Subfamily C Member 19 (CYP2C19) small molecule antagonists: luciferase reporter qHTS assay (AID 1671197); also: nearly all actives have a fitted effect of over 65% in size; also: potency is read from the fitted curve at half-maximal effect
# Chain of Cytochrome P450 2C19 (Homo sapiens) (P33261 whole entry, looked up): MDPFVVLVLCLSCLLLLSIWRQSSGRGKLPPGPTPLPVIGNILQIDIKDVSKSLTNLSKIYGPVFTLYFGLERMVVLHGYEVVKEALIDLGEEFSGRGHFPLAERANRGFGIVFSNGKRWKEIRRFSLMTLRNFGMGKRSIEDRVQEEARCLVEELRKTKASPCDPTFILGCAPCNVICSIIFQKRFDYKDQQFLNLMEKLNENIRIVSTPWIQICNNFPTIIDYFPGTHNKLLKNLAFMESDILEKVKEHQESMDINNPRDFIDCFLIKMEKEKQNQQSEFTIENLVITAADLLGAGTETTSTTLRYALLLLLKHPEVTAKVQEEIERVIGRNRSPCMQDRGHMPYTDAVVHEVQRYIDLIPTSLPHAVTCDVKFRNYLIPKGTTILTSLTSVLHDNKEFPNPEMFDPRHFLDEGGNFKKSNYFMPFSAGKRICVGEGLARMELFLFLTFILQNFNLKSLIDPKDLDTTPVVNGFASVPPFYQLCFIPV
# Method in brief: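 P450-Glo CYP2C19 system: enzyme-substrate mix with compound 10 min at room temperature, then NADPH regeneration solution, 1 h at 37C. Proluciferin-to-luciferin conversion detected by luminescence after 20 min with detection reagent; ketoconazole as positive control.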
# [6] = biological target: Cytochrome P450 1A2 (Homo sapiens) (UniProt P05177); assay: Cytochrome P450 Family 1 Subfamily A Member 2 (CYP1A2) small molecule antagonists: luciferase reporter qHTS assay (AID 1671199); also: nearly all actives have a fitted effect of over 50% in size; also: potency is read from the fitted curve at half-maximal effect
# Chain of Cytochrome P450 1A2 (Homo sapiens) (P05177 whole entry, looked up): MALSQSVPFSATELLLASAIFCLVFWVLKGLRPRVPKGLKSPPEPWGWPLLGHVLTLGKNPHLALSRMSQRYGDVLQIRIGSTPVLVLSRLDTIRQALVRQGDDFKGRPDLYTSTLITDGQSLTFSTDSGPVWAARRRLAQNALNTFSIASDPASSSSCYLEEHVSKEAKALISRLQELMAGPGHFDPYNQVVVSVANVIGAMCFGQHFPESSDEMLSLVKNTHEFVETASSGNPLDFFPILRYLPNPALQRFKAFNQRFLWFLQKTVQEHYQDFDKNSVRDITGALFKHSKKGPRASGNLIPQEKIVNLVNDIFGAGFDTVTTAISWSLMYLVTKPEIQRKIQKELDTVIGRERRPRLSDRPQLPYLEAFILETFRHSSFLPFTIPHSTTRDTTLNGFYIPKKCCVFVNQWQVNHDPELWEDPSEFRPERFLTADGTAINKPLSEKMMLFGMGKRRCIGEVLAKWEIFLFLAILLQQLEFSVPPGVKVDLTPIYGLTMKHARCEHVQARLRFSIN
# Method in brief: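 Quantitative high-throughput format using the P450-Glo CYP1A2 system. Reaction initiated by NADPH regeneration solution, 1 h at room temperature, then stopped with detection reagent; luminescence measured 20 min later.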
# [7] = biological target: Voltage-gated inwardly rectifying potassium channel KCNH2 (Homo sapiens) (UniProt Q12809); assay: Human Ether-a-go-go-Related Gene (hERG) channel small molecule antagonists: fluorescence cell-based qHTS assay (AID 1671200); also: nearly all actives have a fitted effect of over 50% in size; also: potency is read from the fitted curve at half-maximal effect
# Chain of Voltage-gated inwardly rectifying potassium channel KCNH2 (Homo sapiens) (Q12809 whole entry, looked up): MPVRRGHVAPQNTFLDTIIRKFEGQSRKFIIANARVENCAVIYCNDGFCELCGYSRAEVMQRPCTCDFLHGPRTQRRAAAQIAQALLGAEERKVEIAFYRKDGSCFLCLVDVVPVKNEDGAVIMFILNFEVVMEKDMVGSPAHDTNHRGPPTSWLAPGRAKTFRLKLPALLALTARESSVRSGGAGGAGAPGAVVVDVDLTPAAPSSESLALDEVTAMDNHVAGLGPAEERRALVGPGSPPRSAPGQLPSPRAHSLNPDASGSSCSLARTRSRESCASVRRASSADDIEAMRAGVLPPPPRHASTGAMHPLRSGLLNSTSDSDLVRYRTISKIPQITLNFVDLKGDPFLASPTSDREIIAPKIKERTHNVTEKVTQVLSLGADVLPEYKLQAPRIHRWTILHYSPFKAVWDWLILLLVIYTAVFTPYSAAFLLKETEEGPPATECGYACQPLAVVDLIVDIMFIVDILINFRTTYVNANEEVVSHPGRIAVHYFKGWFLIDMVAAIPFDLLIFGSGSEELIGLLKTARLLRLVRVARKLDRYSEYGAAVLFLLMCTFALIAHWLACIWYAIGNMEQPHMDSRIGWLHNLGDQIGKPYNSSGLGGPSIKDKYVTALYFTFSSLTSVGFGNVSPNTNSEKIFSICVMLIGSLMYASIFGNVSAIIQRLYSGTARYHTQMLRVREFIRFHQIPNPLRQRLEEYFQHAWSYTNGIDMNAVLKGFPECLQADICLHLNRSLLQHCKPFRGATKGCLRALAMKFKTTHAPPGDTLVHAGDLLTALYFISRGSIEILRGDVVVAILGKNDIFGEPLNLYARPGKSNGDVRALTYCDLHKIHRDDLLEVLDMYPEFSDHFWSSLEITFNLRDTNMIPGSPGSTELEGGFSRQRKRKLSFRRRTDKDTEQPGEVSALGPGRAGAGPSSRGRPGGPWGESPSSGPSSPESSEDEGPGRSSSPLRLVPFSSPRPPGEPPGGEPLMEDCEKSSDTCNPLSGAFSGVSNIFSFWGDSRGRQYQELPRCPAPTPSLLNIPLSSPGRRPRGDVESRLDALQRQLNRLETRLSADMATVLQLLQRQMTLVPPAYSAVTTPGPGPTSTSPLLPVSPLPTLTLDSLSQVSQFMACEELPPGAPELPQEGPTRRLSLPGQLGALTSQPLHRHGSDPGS
# Method in brief: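 Fluorescence at 540 nm emission (480 nm excitation) was recorded kinetically for 2 min at 1-second intervals once the thallium-containing stimulus reached cells previously loaded with FluxOR II dye.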
# [8] = biological target: Cytochrome P450 3A4 (Homo sapiens) (UniProt P08684); assay: Cytochrome P450 Family 3 Subfamily A Member 4 (CYP3A4) small molecule antagonists: luciferase reporter qHTS assay (AID 1671201); also: nearly all actives have a fitted effect of over 50% in size; also: potency is read from the fitted curve at half-maximal effect
# Chain of Cytochrome P450 3A4 (Homo sapiens) (P08684 whole entry, looked up): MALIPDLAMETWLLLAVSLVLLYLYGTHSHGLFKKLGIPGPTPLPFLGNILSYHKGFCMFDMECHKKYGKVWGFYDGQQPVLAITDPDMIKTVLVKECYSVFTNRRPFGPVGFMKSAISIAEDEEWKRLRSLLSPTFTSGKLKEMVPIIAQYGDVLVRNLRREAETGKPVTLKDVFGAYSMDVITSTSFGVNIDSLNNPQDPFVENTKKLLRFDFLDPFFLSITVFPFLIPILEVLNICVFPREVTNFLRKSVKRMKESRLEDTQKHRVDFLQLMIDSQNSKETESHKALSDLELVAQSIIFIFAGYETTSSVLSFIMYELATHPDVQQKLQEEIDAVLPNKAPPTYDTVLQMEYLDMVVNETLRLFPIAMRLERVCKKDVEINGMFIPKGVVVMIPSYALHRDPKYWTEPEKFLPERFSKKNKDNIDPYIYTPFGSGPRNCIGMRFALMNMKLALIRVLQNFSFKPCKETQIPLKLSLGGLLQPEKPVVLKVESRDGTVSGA
# Method in brief: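 qHTS, 1536-well. CYP3A4 + proluciferin substrate, cpd 10 min RT → NADPH regen 1 h RT → detection reagent 20 min → luminescence (RLU). Ketoconazole positive control.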
# [9] = biological target: Cytochrome P450 2C9 (Homo sapiens) (UniProt P11712); assay: Cytochrome P450 Family 2 Subfamily C Member 9 (CYP2C9) small molecule antagonists: luciferase reporter qHTS assay (AID 1671198); also: nearly all actives have a fitted effect of over 50% in size; also: potency is read from the fitted curve at half-maximal effect
# Chain of Cytochrome P450 2C9 (Homo sapiens) (P11712 whole entry, looked up): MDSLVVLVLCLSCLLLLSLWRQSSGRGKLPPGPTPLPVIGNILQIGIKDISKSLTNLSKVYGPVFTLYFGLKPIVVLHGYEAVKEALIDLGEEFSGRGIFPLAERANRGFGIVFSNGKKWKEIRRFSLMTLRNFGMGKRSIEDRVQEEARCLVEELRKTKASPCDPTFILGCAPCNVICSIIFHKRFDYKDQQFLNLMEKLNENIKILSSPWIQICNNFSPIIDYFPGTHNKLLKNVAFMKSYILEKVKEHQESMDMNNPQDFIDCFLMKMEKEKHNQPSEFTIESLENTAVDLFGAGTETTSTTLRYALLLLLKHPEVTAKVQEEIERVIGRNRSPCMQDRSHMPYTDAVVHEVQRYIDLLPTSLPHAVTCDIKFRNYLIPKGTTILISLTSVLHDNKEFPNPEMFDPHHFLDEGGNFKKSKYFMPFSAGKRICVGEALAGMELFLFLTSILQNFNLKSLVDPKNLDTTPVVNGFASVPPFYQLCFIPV
# Method in brief: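 Enzyme-substrate mix preincubated with compound 10 min at room temperature; reaction started with NADPH regeneration solution, 1 h 37C. Luminescent luciferin product read after 20 min detection reagent.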
Structure (SMILES),Potency [1],Potency [2],Potency [3],Potency [4],Potency [5],Potency [6],Potency [7],Potency [8],Potency [9]
O=C(O)C(F)(F)C(F)(F)C(F)(F)C(F)(F)C(F)(F)C(F)(F)C(F)(F)F,inactive,inactive,inactive,inactive,79.6 µM (active) and inactive,inactive,inactive,,
N#CC(Br)Br,inactive,,inactive,31.5 µM (active) and inactive,inactive,inactive,,inactive,
CCCCN(CCCC)N=O,34.1 µM (active) and inactive,,inactive,inactive,60.7 µM (active) and inactive,inactive,,inactive,
N[C@@H](Cc1ccc(N(CCCl)CCCl)cc1)C(=O)O,,,,34.1 µM (active) and 34.7 µM (active),8.57 µM (active) and 17.4 µM (active),,inactive,,17.1 µM (active) and 27.5 µM (active)
CCc1cccc(CC)c1N(COC)C(=O)CCl,,inactive,inactive,inactive,9.71 µM (active) and 71 µM (active),inactive,inactive,,
NNC(=S)NN,,inactive,inactive,65 µM (active),32.6 µM (active) and 39.9 µM (active),41 µM (active) and 31.7 µM (active),inactive,,65 µM (active)
S=C1NCCN1,,,,,,,inactive,,
CCN(CC)N=O,inactive,,inactive,inactive,22.6 µM (active),inactive,inactive,inactive,inactive
CCC(C)(c1ccc(O)cc1)c1ccc(O)cc1,inactive,,inactive,inactive,inactive,inactive,inactive,,
CCC(C)c1ccc(O)cc1 (stereo not given),,inactive,inactive,inactive,inactive,35.9 µM (active) and 31.7 µM (active),,inactive,
CCC(C)c1cc([N+](=O)[O-])cc([N+](=O)[O-])c1O (stereo not given),inactive,,inactive,inactive,inactive and 79.6 µM (active),inactive and 63.3 µM (active),,inactive,
CCCCCCOC(=O)c1ccccc1C(=O)OCCCCCC,inactive,inactive,inactive,inactive,20.4 µM (active) and 7.96 µM (active),22.9 µM (active) and 10 µM (active),inactive,,
COc1ccc(C(CN(C)C)C2(O)CCCCC2)cc1 (stereo not given),,,,,,,inactive,,
Nc1ccc(-c2ccc(N)c(N)c2)cc1N,,,,28.2 µM (active),19.9 µM (active) and 3.56 µM (active),35.5 µM (active),,5.01 µM (active) and 2.83 µM (active),17.8 µM (active) and 2.83 µM (active)
CCN(CC)C(=O)SCc1ccc(Cl)cc1,,inactive,inactive,inactive,581 nM (active) and 564 nM (active),13 µM (active) and 15.9 µM (active),,,32.7 µM (active) and 25.2 µM (active)
c1ccc(-c2cccc(-c3ccccc3)c2)cc1,inactive,,inactive,inactive,20.2 µM (active) and 8.94 µM (active),5.7 µM (active) and 5.64 µM (active),inactive,,28.6 µM (active) and 31.7 µM (active)
O=S(=O)(Oc1ccc(Cl)cc1)c1ccc(Cl)cc1,inactive,,inactive,16.1 µM (active) and 28.3 µM (active),114 nM (active) and 126 nM (active),2.87 µM (active) and 4.48 µM (active),24.5 µM (active),,32.1 µM (active) and 25.2 µM (active)

Structure (SMILES),Potency [1],Potency [2],Potency [3],Potency [4],Potency [5],Potency [6],Potency [7],Potency [8],Potency [9]
C[C@]12CCC(=O)C(O)=C1CC[C@@H]1[C@@H]2CC[C@]2(C)C(=O)CC[C@@H]12,,inactive,inactive,31.7 µM (active),20 µM (active),inactive,inactive,,
C#C[C@]1(O)CC[C@H]2[C@@H]3CCC4=CC(=O)CC[C@]4(C)[C@H]3CC[C@@]21C,inactive,inactive,inactive,inactive,6.33 µM (active) and 1.38 µM (active),,,inactive,
CCN(CC)C(=O)/C(Cl)=C(\C)OP(=O)(OC)OC,inactive,,inactive,inactive,inactive,inactive and 39.9 µM (active),inactive,,
CCN(N=O)C(N)=O,,,inactive,inactive,69.7 µM (active) and inactive,inactive,inactive,,
CCCCCc1cc(O)cc(O)c1,,inactive,inactive,10.1 µM (active) and 31.7 µM (active),3.57 µM (active) and 6.33 µM (active),17.9 µM (active) and 35.6 µM (active),,5.05 µM (active) and 22.4 µM (active),
CC(C)=CC1C(C(=O)OCc2coc(Cc3ccccc3)c2)C1(C)C (stereo not given),,,inactive,inactive,8.95 µM (active) and 6.32 µM (active),28.2 µM (active),inactive,,7.98 µM (active) and 3.55 µM (active)
O=C(O)CC[N+](=O)[O-],inactive and 28.3 µM (active),,inactive,inactive,inactive,inactive,inactive,inactive,
N#Cc1cc(Br)c(O)c(Br)c1,inactive,,inactive,inactive,inactive,inactive,inactive,inactive,
COc1ccc(C=O)cc1,,,inactive,inactive,inactive,inactive,,,inactive
CC(C)N(C(=O)SCC(Cl)=C(Cl)Cl)C(C)C,inactive,,inactive,inactive,35.1 µM (active) and 5.03 µM (active),inactive,,inactive,
Nc1ccc(Cl)c(Cl)c1,,inactive,inactive,inactive,inactive,40.9 µM (active) and 35.6 µM (active),inactive,,36.4 µM (active) and 35.6 µM (active)
COP(=S)(OC)Oc1ccc([N+](=O)[O-])cc1,inactive,,inactive,inactive and 35.6 µM (active),8.95 µM (active) and 2.52 µM (active),7.11 µM (active) and 2 µM (active),inactive,,
CCCCC(CC)COC(=O)Cl (stereo not given),,,inactive,inactive,inactive,inactive,,inactive,
ClC1C(Cl)C(Cl)C(Cl)C(Cl)C1Cl (stereo not given),,,,inactive and 39.9 µM (active) and 71 µM (active),,,39.7 µM (active) and inactive and 43.6 µM (active),,32.4 µM (active) and 35.6 µM (active) and 31.7 µM (active)
Nn1cnnc1,,inactive,inactive,inactive,19.3 µM (active) and 71 µM (active),,inactive,inactive,34.4 µM (active)
O=[N+]([O-])c1cccc2ccccc12,inactive,inactive,inactive,inactive,inactive,3.17 µM (active) and 3.99 µM (active),,,
Nc1cccnc1,,inactive,inactive,inactive,71 µM (active),inactive,,,
